Data from PubChem BioAssay (Tox21).
A number with no mark means an inactive call. Results filed as inconclusive are left out. Where a call stands in place of a potency, no number is given. Active and inactive are the calls of the source. Unless noted, the call rests on the fitted dose curve; in most records, active means well fitted curve in the direction sought with a large enough effect in the repeat runs; inconclusive means weak or mixed curves; inactive means no such curve, though single readings can be large; an effect the other way counts as inactive or inconclusive.

Assays:
[1] = qHTS assay for small molecules that induce genotoxicity in human embryonic kidney cells expressing luciferase-tagged ATAD5 (AID 651632); further: nearly all actives have a fitted effect of over 15% in size
How it was run: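 Luminescence read-out: after 16 hr compound exposure at 37C, ATAD5-luciferase HEK293T cells received Amplite, 30 min RT, then CCD imaging. A rise in signal marks genotoxic stress.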

[2] = qHTS assay for small molecules that induce genotoxicity in human embryonic kidney cells expressing luciferase-tagged ATAD5 - cell viability (AID 651634; calls by dose curve; further: nearly all actives have a fitted effect of over 25% in size)
How it was run: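 HEK293T ATAD5-luc cells, 2,000/well; compound 15.5 hr, 37C/5% CO2; CellTiter-Fluor 30 min, 37C; fluorescence read.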

[3] = qHTS assay for small molecule disruptors of the mitochondrial membrane potential - cell viability (AID 720634; calls by dose curve;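 further: human HepG2 liver cancer cells; series mostly up to about 83 µM; nearly all actives have a fitted effect of over 20% in size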)
How it was run: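 Luminescence from CellTiter-Glo (ATP content) gave viability in HepG2 cells, read in the same wells as the MMP dye assay after 1 hr compound exposure at 37 C.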

[4] = qHTS assay for small molecule disruptors of the mitochondrial membrane potential (AID 720635)
How it was run: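 HepG2 cells exposed to compound 1 hr at 37C, then Mito-MPS dye 30 min. Ratio read of aggregate (540/590 nm) versus monomer (490/535 nm) fluorescence.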

[5] = qHTS assay to test for compound auto fluorescence at 590 nm (red) in HepG2 cells (AID 720674)
How it was run: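 Seeding: 2,000 HepG2 cells/well, MEM/10% FBS, overnight 37 C. Dosing: compound vs DMSO. Incubation: 1 hr, 37 C, 5% CO2. Read: fluorescence 540 ex/590 em, Rose Bengal sodium as red reference.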

[6] = qHTS assay to test for compound auto fluorescence at 535 nm (green) in HepG2 cells (AID 720675)
[7] = qHTS assay to test for compound auto fluorescence at 460 nm (blue) in HEK293 cells (AID 720678); further: potency means the concentration at half of the fitted maximal effect
How it was run: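 HEK293, 2,000 cells/well, 10% dialyzed FBS; attach 4-5 hr 37C; pin compound or DMSO; o/n 37C/5% CO2; fluorescence 405/460 nm; triamterene-equivalent units.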

[8] = qHTS assay to test for compound auto fluorescence at 590 nm (red) in HEK293 cells (AID 720679)
How it was run: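 Intensity at 540nm excitation and 590nm emission is reported as Rose Bengal sodium-equivalent autofluorescence. Measurements followed overnight exposure (37C, 5% CO2) of HEK293 cells, 2,000 per well, to 23 nL compound.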

[9] = qHTS assay to test for compound auto fluorescence at 535 nm (green) in HEK293 cells (AID 720680)
[10] = qHTS assay to test for compound auto fluorescence at 460 nm (blue) in HEK293 cell free culture (AID 720681); further: potency means the concentration at half of the fitted maximal effect
How it was run: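 Compounds were added to cell-free DMEM with 10% FBS and fluorescence read directly. The blue channel used 405 nm excitation and 460 nm emission, with triamterene as the reference fluorophore.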

[11] = qHTS assay to test for compound auto fluorescence at 535 nm (green) in HEK293 cell free culture (AID 720682)
How it was run: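 Green-channel intensity (Ex/Em 485/535 nm) was recorded from compound-treated wells containing only DMEM with 10% FBS. Fluorescein provided the equivalency standard.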

[12] = qHTS assay to test for compound auto fluorescence at 590 nm (red) in HEK293 cell free culture (AID 720683)
How it was run: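 Cell-free wells of DMEM with 10% FBS received compound, and intrinsic fluorescence was read at excitation/emission 540/590 nm. Values expressed as equivalence to Rose Bengal sodium.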

[13] = qHTS assay to test for compound auto fluorescence at 590 nm (red) in HepG2 cell free culture (AID 720684)
How it was run: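 Auto fluorescence equivalency versus Rose Bengal sodium, red channel Ex/Em 540/590 nm; compounds in cell-free MEM/10% FBS; DMSO vehicle control.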

[14] = qHTS assay to test for compound auto fluorescence at 460 nm (blue) in HepG2 cell free culture (AID 720685)
How it was run: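 Cell-free plates of MEM plus 10% FBS received 23 nL compound or DMSO vehicle; blue-channel (405/460 nm) intensity scored against triamterene as reference fluorophore.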

[15] = qHTS assay to test for compound auto fluorescence at 535 nm (green) in HepG2 cell free culture (AID 720686)
[16] = target: Glucocorticoid receptor (Homo sapiens) (UniProt P04150); assay: qHTS assay to identify small molecule antagonists of the glucocorticoid receptor (GR) signaling pathway (AID 720692; active means well fitted inhibition curve with a large enough effect in the signal ratio in the repeat runs, not every such curve was filed as active; the % refers to the signal ratio)
Sequence of Glucocorticoid receptor (Homo sapiens) (P04150 whole entry, looked up): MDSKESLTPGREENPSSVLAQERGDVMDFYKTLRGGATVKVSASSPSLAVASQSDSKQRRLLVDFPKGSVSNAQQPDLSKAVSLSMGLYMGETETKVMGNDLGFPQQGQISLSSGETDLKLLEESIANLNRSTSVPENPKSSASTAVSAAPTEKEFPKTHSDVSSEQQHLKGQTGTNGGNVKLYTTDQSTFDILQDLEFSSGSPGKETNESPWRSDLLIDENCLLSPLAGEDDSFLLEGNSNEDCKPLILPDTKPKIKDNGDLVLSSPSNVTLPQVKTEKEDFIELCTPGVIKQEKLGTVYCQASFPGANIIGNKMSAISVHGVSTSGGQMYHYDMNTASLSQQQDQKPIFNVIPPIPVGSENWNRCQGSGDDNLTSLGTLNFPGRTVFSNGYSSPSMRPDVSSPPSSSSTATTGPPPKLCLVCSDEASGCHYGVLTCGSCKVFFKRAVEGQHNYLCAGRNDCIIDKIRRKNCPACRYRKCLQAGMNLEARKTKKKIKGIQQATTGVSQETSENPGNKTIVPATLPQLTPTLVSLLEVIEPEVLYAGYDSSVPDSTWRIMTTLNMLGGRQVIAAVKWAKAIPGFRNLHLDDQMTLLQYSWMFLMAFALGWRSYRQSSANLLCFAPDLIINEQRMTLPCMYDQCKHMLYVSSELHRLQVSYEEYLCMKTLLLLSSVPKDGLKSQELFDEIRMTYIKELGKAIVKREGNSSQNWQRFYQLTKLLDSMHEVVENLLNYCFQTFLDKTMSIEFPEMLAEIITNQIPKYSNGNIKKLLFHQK
How it was run: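 Read-out: beta-lactamase FRET substrate fluorescence, 2 h at room temperature, in HeLa cells stably carrying a GRE-driven bla reporter. Compounds were co-incubated with 5 nM dexamethasone agonist (final) for 18 h at 37 C.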

[17] = qHTS assay to test for compound auto fluorescence at 460 nm (blue) in HepG2 cells (AID 720687)
How it was run: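 HepG2 cells in MEM with 10% FBS, attached overnight at 37 C, were exposed to compound or DMSO for 1 hr at 37 C, 5% CO2. Blue fluorescence was read at 405/460 nm, with triamterene as reference fluorophore.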

[18] = target: Glucocorticoid receptor (Homo sapiens) (UniProt P04150); assay: qHTS assay to identify small molecule agonists of the glucocorticoid receptor (GR) signaling pathway (AID 720691; active means well fitted activation curve with a large enough effect in the signal ratio in the repeat runs, not every such curve was filed as active; the % refers to the signal ratio)
How it was run: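 HeLa GR-bla reporter line; cells pre-incubated 4 h, compound in DMSO 18 h at 37 C; LiveBLAzer B/G FRET substrate 2 h RT; fluorescence intensity read-out.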

[19] = qHTS assay for small molecule agonists of the p53 signaling pathway - cell viability (AID 651633; calls by dose curve;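 further: p53RE-bla HCT reporter cells with a stable beta-lactamase p53 reporter; series mostly up to about 83 µM; nearly all actives have a fitted effect of over 30% in size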)
How it was run: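 p53RE-bla cells were treated with compound for 16 hours at 37 C. Cytotoxicity was then measured as CellTiter-Glo luminescence after 30 min at room temperature.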
Tags describe the fitted curve by direction and shape or compound fluorescence and quenching.

SMILES	Potency [1]	Potency [2]	Potency [3]	Potency [4]	outcome [5]	outcome [6]	Potency [7]	outcome [8]	outcome [9]	Potency [10]	outcome [11]	outcome [12]	outcome [13]	outcome [14]	outcome [15]	Potency [16]	outcome [17]	Potency [18]	Potency [19]
CCCc1nc(C)c2c(=O)[nH]c(-c3cc(S(=O)(=O)N4CCN(CC)CC4)ccc3OCC)nn12	inactive	inactive	inactive	inactive	inactive	inactive	inactive	inactive	inactive	inactive	inactive	inactive	inactive	inactive	inactive	inactive			
CC[C@H](NC(C)C)[C@H](O)c1ccc(O)c2[nH]c(=O)ccc12	inactive	inactive	inactive	inactive	inactive	inactive	11.2 µM [fluorescent] (active)	inactive	inactive	14.1 µM (active)	inactive	inactive	inactive		inactive	inactive	inactive	inactive	
C[C@@H](O)[C@H]1C(=O)N2C(C(=O)O)=C(S[C@@H]3CN[C@H](CNS(N)(=O)=O)C3)[C@H](C)[C@H]12	inactive	inactive	inactive	inactive	inactive	inactive	inactive	inactive	inactive	inactive	inactive	inactive	inactive	inactive	inactive	inactive	inactive	inactive	
O=C(NC1CCN(CCc2c[nH]c3ccccc23)CC1)c1ccccc1	inactive	inactive	inactive			inactive	inactive	inactive	inactive		inactive	inactive	inactive	inactive	inactive		inactive		
C=CC(C)CCC=C(C)C (configuration not stated)	inactive		inactive		inactive	inactive	inactive	inactive	inactive	inactive	inactive	inactive	inactive	inactive	inactive	inactive	inactive	inactive	inactive
CCC[Si](OC)(OC)OC	inactive	inactive		inactive	inactive	inactive	inactive	inactive	inactive	inactive	inactive	inactive	inactive		inactive	inactive	inactive	inactive	
CC(C)(Cc1c[nH]c2ccccc12)NCC(O)COc1ccccc1C#N (configuration not stated)	inactive	inactive	inactive		inactive	inactive	inactive	inactive	inactive	inactive	inactive	inactive	inactive	inactive	inactive				
Cc1c(-c2cccnc2)c2ccccc2n1CCCCC(=O)O	inactive				inactive	inactive	inactive	inactive	inactive	inactive	inactive	inactive	inactive	inactive	inactive		inactive		
COc1ccc(CN(CCN(C)C)c2ncccn2)cc1		inactive	inactive		inactive	inactive	inactive	inactive	inactive	inactive	inactive	inactive	inactive	inactive	inactive		inactive	inactive	inactive
CCC1=C(C)CN(C(=O)NCCc2ccc(S(=O)(=O)NC(=O)NC3CCC(C)CC3)cc2)C1=O (configuration not stated)	inactive	inactive				inactive		inactive	inactive	inactive	inactive	inactive	inactive		inactive	inactive		inactive	
Clc1cccc(C(c2ccc3nc[nH]c3c2)n2ccnc2)c1 (configuration not stated)	inactive				inactive	inactive	inactive	inactive	inactive	inactive	inactive	inactive	inactive	inactive	inactive		inactive	inactive	inactive
